Assay results from ChEMBL document CHEMBL3988442, “University of Dundee, Small-Polar-MMV Screening Library” (2021).
Hit rate of the full screen: of about 48,000 compounds, about 13,000 (27%) showed an effect of 50% or more. The list shows a part of the results.

What follows are compounds tested on Wolbachia pipientis (assay: Anti-Wolbachia Cell-Based Screen). Conditions: 5 µM.
Assay type: functional
Design: scale not given: in the data most compounds retested in dose-response had high values

Row | SMILES | Percent Effect [%]
1 | Cc1oncc1C(=O)N1CC[C@@H]2[C@@H]1CC(=O)N2Cc1cccnc1.O=C(O)C(F)(F)F | 95.81
2 | Cn1nccc1C(=O)N1CCCN(CCCc2ccccc2)CC1 | -12.37
3 | CCC(C)(NCc1nnc(C(C)(C)C)o1)c1nccs1 (configuration not stated) | -1.916
4 | CCOC(C)c1noc(CN2CCCN(c3ccccn3)CC2)n1 (configuration not stated) | 3.417
5 | c1cnn(Cc2ccc(CN3CCC4(CCNCC4)C3)cc2)c1 | 15.29
6 | Cc1nc2sccn2c1C(=O)N1CCc2[nH]cnc2C1 | -1.15
7 | CCN(C)S(=O)(=O)N1C[C@@H]2CC[C@H](C1)N(Cc1cscn1)C2=O | -57.82
8 | CN(C)C(=O)N1CC(=O)NCC12CCN(C(=O)c1ccco1)C2 (configuration not stated) | -32.82
9 | CCc1nc2n(n1)CC(NCC(=O)Nc1ccc(Cl)cn1)CC2 (configuration not stated) | -9.728
10 | O=S(=O)(C1CC1)N1CCc2c(CN3CCOCC3)cncc2C1 | 82.99
11 | CCOC(=O)[C@]12CCCN(Cc3ccco3)C[C@H]1CN(S(C)(=O)=O)C2.O=C(O)C(F)(F)F | 113.6
12 | O=C(CC1CCN(c2ncnc3ccccc23)CC1)N1CCCC1 | -18.62
13 | Cc1cc(C)c2ncn(CCOCCO)c(=O)c2c1 | -8.527
14 | COCC(=O)N1C[C@@H](c2cc(O)nc(C)n2)[C@H](c2ccccc2F)C1 | 108.7
15 | CCCc1ccc(CN2CCN(C(=O)N(C)C)[C@@H]3CS(=O)(=O)C[C@@H]32)o1 | 6.47
16 | CC(C)c1noc(CCCC(=O)N2CCC(Cc3cccnc3)CC2)n1 | -13.45
17 | O=C(NCc1ccccc1F)Nc1ccn(CCN2CCOCC2)n1 | -47.91
18 | O=C(NC[C@]12COC[C@H]1CN(Cc1cccc(F)c1)C2)c1ccco1 | 10.17
19 | O=C(c1ccncc1)N1CCn2c(nnc2-c2ccccc2)C1 | -8.4
20 | CC(C)=CCN1CCN(S(=O)(=O)c2cn(C)cn2)[C@H]2CS(=O)(=O)C[C@H]21 | -6.169
21 | CN1C(=O)CO[C@H](c2ccc(NC(=O)c3cccnc3)cc2)[C@H]1CO | -10.51
22 | O=C(NC1CCCNC1)c1cc(COc2cccc(C(F)(F)F)c2)[nH]n1 (configuration not stated) | 2.713
23 | Cc1cc(C(=O)NCC(c2ccccc2Cl)N2CCOCC2)on1 (configuration not stated) | -6.198
24 | Cc1ccc(SCCCNC(=O)c2cn([C@H]3CC[C@@H](N)CC3)nn2)cc1 | -20.01
25 | Cc1nnc(C(C)N2CCc3[nH]c4ccccc4c3C2)o1 (configuration not stated) | 119.5
26 | Cc1cccc(NC(=O)N2CCCn3cnc(CN(C)C(C)C)c3C2)c1.O=C(O)C(F)(F)F | 110.9

Row | SMILES | Percent Effect [%]
27 | CCN1CCCC1CN(Cc1cc[nH]n1)CC1CCN(CCOC)CC1 (configuration not stated) | -0.05242
28 | Cc1cc(C)n(CC(=O)N2CCC(NS(=O)(=O)c3ccccc3)CC2)n1 | -8.172
29 | O=C(O)C(F)(F)F.c1ccc(CN2CCOC3(COCCN(c4ncccn4)C3)C2)nc1 (configuration not stated) | -5.957
30 | Cc1ccc(C)c(NC(=O)Cn2nc(C)c(C#N)c2N)c1 | -3.359
31 | CC(C)NC(=O)COc1cccc(-c2nc(C(C)C)no2)c1 | 105.1
32 | O=C(NCC(O)CN1CCc2ccccc2C1)Nc1cccnc1 (configuration not stated) | 1.395
33 | Cc1nc2ccccc2nc1CN1CCCC1c1c(C)nn(C)c1C (configuration not stated) | 2.386
34 | COCCO[C@@H]1CCN(c2cc(OC)ncn2)[C@H]1Cc1cnn(C)c1 | -2.108
35 | COc1ncccc1C(=O)N1CCc2c(ncnc2N2CCOCC2)C1 | 105
36 | COCCOCCNC(=O)N1CCN(c2ccccc2C#N)CC1 | 9.744
37 | CC(O)(CNC(=O)c1cccnc1-n1cccn1)c1cccs1 (configuration not stated) | 100.2
38 | COc1ccc(NC(=O)N2CCOCC(CN(C)C)C2)c(C)c1 (configuration not stated) | -4.922
39 | O=C(CC1OCCc2ccccc21)NCCn1cccc1 (configuration not stated) | -19.46
40 | CC(=O)c1cc(CN2CCCCC2c2nc3cc(F)ccc3[nH]2)cs1 (configuration not stated) | -8.075
41 | COc1ccc(C)cc1CSCCn1nc2ccccn2c1=O | 4.389
42 | CCNC(=O)COc1ccc(C(=O)NC(C)CCc2ccco2)cc1 (configuration not stated) | 6.867
43 | CCC(=O)N1CCC(Cc2cc(Nc3ncccn3)ncn2)CC1 | 93.47
44 | CCOc1cccc(NC(=O)Cc2cccc(O)c2)n1 | -45.48
45 | CNCC(=O)N1CCC(c2ccnc(Nc3ccc(C)cn3)n2)C1.Cl (configuration not stated) | -6.427
46 | Cc1cncc(C(=O)N2CCC3(CCCN(c4nncs4)C3)C2)c1.O=C(O)C(F)(F)F (configuration not stated) | -14.05
47 | CC(C)C(=O)N1CCC(c2c(C(N)=O)sc3ccccc23)C1 (configuration not stated) | 99.6
48 | CCc1nnc2n1CCN(C(=O)c1ccc(C(F)(F)F)nc1C)C2 | 5.32
49 | Cc1c[nH]c(CN2CCC3(CCCN(Cc4ccc(F)c(F)c4)C3)C2)n1 (configuration not stated) | -10.55
50 | CCC(CC)(CC)NC(=O)Nc1nnc(-c2ccccn2)s1 | -4.465
51 | Cc1nc(C)n(CC2CCCN(CCC(=O)N3CCCCC3)C2)n1 (configuration not stated) | -10.32
52 | CCN(CCc1nc2cc(C)ccc2[nH]1)C(=O)[C@@H](N)Cc1c[nH]cn1 | -4.555

Row | SMILES | Percent Effect [%]
53 | CN1CCN(C(=O)Cc2ccc(F)cc2)Cc2cccnc21.O=C(O)C(F)(F)F | -3.35
54 | CN1CCC(NC(=O)CCCc2cc(Cl)sc2Cl)C1=O (configuration not stated) | -5.326
55 | CN(Cc1cccc(OC(F)(F)F)c1)C(=O)Cc1ccon1 | -6.414
56 | CC(C)N1CCCC2(CCN(Cc3nncn3C(C)C)C2)C1=O (configuration not stated) | 92.74
57 | CC(=O)N1CC[C@@H](N2CCN(C)CC2)[C@@H]1Cc1ccccc1 | -7.108
58 | c1nc2c(c(N3CCOCC3)n1)CCNCC2 | 91.19
59 | OCc1cc2ccccc2nc1N1CCCC1 | 4.126
60 | COc1ccc(NC(=O)NCC(C)N2CCc3ccccc32)cc1 (configuration not stated) | 6.782
61 | O=C(NCC1CCS(=O)(=O)C1)c1ccc(NC(=O)c2ccco2)cc1 (configuration not stated) | 100.2
62 | O=C(c1cnco1)N1C[C@@H]2CC[C@H](Oc3ccccc3F)[C@@H]2C1 | -11.33
63 | Cc1ccc(C(=O)N2CCN(CCCSCC#N)CC2)o1 | -4.6
64 | CC(C)NCC1(O)CCCN(CCC2CCCCC2)C1=O (configuration not stated) | -46.74
65 | COc1cc(C)c2c(c1C)C[C@H]([C@H](C)C(=O)O)CC2 | -11.67
66 | O=S(=O)(c1ccccc1)N1CCOCC(Cc2cccnc2)C1 (configuration not stated) | 91.68
67 | Cl.Fc1cccc(F)c1Cn1c(C2CCNCC2)cc2cccnc21 | 115.5
68 | CC(C)CC(c1nc(-c2cnn(C)c2)no1)N1CCCCC1=O (configuration not stated) | 17.74
69 | COc1cc(CC2CC(c3ccc4c(c3)OCO4)=NO2)cc2c1OCO2 (configuration not stated) | 92.75
70 | CC(NC(=O)NCc1ccccn1)c1cccs1 (configuration not stated) | 95.38
71 | COCc1ncc(CN(Cc2ccncc2)Cc2ccc(C)s2)cn1 | 12.8
72 | O=C(NCC(F)(F)F)C(c1cccnc1)N1CCCC1 (configuration not stated) | -5.02
73 | COc1ccccc1CC(=O)NC(CC(=O)O)c1ccc(F)cc1 (configuration not stated) | 7.485
74 | Cc1nc2ccc(C(=O)N3CCn4c(nnc4C4CC4)C3)cc2nc1C | 122.4
75 | Cc1ccccc1OCC(O)C(=O)N1CCC2(CC1)CN(C)C(=O)O2 (configuration not stated) | -0.4396
76 | CNC(=O)CN1CCC(CN(C)CCSc2ccccc2)CC1 | 112.7
77 | O=C(NCCN1CCc2ccccc2C1)c1scnc1Cl | 7.313
